# ± gives the standard deviation of the averaged measurements.
# Tested on: Drosophila ezoana antennal basiconic sensillum ab6
# Test: odor-evoked OSN spike response (post minus pre-stimulus); higher = stronger neuronal excitation
# Conditions: odor dilution: 10^-4
# Description: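 Single sensillum recordings from antennal basiconic sensilla of D. ezoana. A 500 ms pulse of odorant (10^-4 in mineral oil or DMSO) was delivered; the response is the change in action potential frequency between the 1 s pre- and post-stimulus windows (spikes/s).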
row,Structure (SMILES),odor-evoked OSN spike response [spikes/s]
1,OCCc1ccccc1 [2-phenylethanol],53 ± 31
2,CCOC(=O)c1ccccc1 [ethyl benzoate],66.1 ± 26
3,CCOC(=O)CC(C)O (stereo not given) [Ethyl-3-hydroxybutyrate],93.1 ± 33
4,COc1ccccc1O [guaiacol],123 ± 36
5,CCCCCC(=O)OCC [ethyl hexanoate],52.2 ± 20
6,CCCCCCCC(C)O (stereo not given) [2-nonanol],55.7 ± 33
7,C/C=C/C(=O)OCC [Ethyl crotonate],71.1 ± 37
8,CCCC(=O)OCC [ethyl butanoate],52.1 ± 29
9,CCCCCCCC(C)=O [2-nonanone],54.7 ± 22
10,CCOC(=O)C(C)O (stereo not given) [Ethyl lactate],58 ± 18
11,CCCCCOC(C)=O [pentyl acetate],67.9 ± 20
12,CCOC(C)=O [Ethyl acetate],55.2 ± 25
13,C=CC(O)CCCCC (stereo not given) [1-octen-3-ol],143 ± 47
14,CCCCC(C)O (stereo not given) [2-hexanol],67.3 ± 33
15,CC(=O)C(C)O (stereo not given) [acetoin],69.8 ± 40
16,COC(=O)c1ccccc1O [Methyl salicylate],58.3 ± 32
17,Oc1ccccc1 [phenol],73 ± 38
18,CC(=O)CCC=C(C)C [6-methyl-5-hepten-2-one],58.1 ± 30
19,CCCCCC(C)=O [2-heptanone],60.9 ± 21
20,CCCCCCO [1-hexanol],77.5 ± 29

# Reference: the supplement of paper PMC10477191
